# Results from article PMC4336329 (PLoS ONE, 2015).
# Screen size: about 310,000 compounds; about 14,000 (4.5%) showed an effect of 50% or more. Effects have a minus sign here. The sample as a whole holds a higher share of strong results than the screen did.
# Molecular target: human ether-à-go-go-related gene (hERG) potassium channel (human, UniProt Q12809)
# Assay: primary screen, population patch clamp on CHO cells stably expressing hERG; higher = less effect of the substance
# 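Note: peak tail current of the secondary pulse compared with the same well before compound.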
# human ether-à-go-go-related gene (hERG) potassium channel, sequence (Q12809 whole entry, looked up): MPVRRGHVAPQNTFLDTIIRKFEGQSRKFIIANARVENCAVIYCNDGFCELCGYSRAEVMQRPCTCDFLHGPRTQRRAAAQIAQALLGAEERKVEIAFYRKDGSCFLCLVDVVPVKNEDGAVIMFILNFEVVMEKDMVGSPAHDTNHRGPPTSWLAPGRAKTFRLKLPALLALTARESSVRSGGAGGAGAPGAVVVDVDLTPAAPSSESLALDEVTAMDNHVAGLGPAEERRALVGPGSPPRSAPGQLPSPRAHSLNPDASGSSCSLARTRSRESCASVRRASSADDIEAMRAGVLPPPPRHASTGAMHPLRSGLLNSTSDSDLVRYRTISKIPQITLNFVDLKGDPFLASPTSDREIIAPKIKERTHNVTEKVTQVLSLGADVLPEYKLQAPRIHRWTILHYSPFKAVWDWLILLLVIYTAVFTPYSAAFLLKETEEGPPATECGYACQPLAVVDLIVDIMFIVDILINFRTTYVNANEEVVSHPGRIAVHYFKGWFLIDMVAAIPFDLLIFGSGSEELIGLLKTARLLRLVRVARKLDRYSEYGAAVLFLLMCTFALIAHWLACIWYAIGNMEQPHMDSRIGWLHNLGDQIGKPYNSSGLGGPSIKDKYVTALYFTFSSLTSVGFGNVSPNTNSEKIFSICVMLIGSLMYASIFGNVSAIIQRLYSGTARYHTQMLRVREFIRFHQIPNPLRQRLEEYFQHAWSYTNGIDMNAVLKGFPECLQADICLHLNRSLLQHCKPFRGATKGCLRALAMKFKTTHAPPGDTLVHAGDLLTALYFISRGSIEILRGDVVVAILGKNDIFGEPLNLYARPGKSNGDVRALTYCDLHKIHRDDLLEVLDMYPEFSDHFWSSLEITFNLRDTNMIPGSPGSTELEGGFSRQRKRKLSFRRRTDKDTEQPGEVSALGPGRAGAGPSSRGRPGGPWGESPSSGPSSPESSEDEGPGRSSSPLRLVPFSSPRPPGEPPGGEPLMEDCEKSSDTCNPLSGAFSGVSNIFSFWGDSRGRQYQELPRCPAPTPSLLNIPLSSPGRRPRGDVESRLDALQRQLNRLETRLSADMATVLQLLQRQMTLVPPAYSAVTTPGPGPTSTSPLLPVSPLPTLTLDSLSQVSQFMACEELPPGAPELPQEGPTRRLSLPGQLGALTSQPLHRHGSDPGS
row,SMILES,"hERG current change (%, negative = inhibition) at 10uM [%]"
1,OCCC1CN(Cc2ccccc2-c2ccco2)CCN1Cc1ccccc1 (stereo not drawn),-35.7
2,O=C(Nc1cccc(S(=O)(=O)N2CCOCC2)c1)C1CCCN(C(=O)c2ccc(Cl)cc2)C1 (stereo not drawn),-32.4
3,O=C(c1cc(COc2c(F)cccc2F)on1)N1CCCCCC1,4.46
4,N#CCCn1cc(/C=N/NC(N)=S)c(-c2ccccc2)n1,-28
5,NC(=O)c1ccccc1OCC(=O)Nc1ccc2c(c1)CCC2,5.27
6,Cc1cc(=O)oc2c(C)c(OC(C)C(=O)NC3CCN(Cc4ccccc4)CC3)ccc12 (stereo not drawn),-48.1
7,Cc1ccc(-c2csc3ncnc(N4CCN(c5ccccc5O)CC4)c23)cc1,25.8
8,Cc1ccccc1Nc1nc(N)nc(CCl)n1,10.5
9,CCCCCCCCn1c(=O)c(C(=O)OC)c(N)c2ccccc21,3.02
10,O=C(CN1CCN(c2ncc(C(F)(F)F)cc2Cl)CC1)N1CCN(c2ncc(C(F)(F)F)cc2Cl)CC1,11.7
11,CC1(C)CC(NC(=O)c2cccc(S(=O)(=O)N(Cc3ccccc3)c3ccccc3)c2)CC(C)(C)N1,-45.3
12,COCCNC(=O)c1cc(-c2ccccc2)n(Cc2cc(C)no2)n1,0.26
13,CCCN(N=Nc1cccc([N+](=O)[O-])c1)c1cccc([N+](=O)[O-])c1,3.14
14,CCOc1ccc(CCNC(=O)C2CCN(c3nnc(-n4cccc4)s3)CC2)cc1OCC,-35.7
15,O=[N+]([O-])c1ccc(N2CCN(S(=O)(=O)c3ccccc3)CC2)cc1NCc1cccnc1,1.8
16,Nc1ccc2c(c1)-c1ccccc1S(=O)(=O)N2,11.1
17,CN1CCN(C(c2cccc(Cl)c2)c2ccccc2Cl)CC1.O=C(O)/C=C\C(=O)O (stereo not drawn),-73.1
18,CCOCCCNCc1cc(Cl)ccc1OCC.Cl,-11.8
19,O=C(c1cccc(S(=O)(=O)N2CCOCC2)c1)N(Cc1ccc(F)cc1)Cc1ccco1,-88.4
20,CC(C)(C)OC(=O)N[C@@H](CCCCNC(=O)OCc1ccccc1)c1nnc([C@H](CCCCNC(=O)OCc2ccccc2)NC(=O)OC(C)(C)C)o1,-22.6
21,Oc1ccc(-c2cc(-c3ccc(O)cc3)nc(-c3ccccc3)n2)cc1,20.1

row,SMILES,"hERG current change (%, negative = inhibition) at 10uM [%]"
1,Cl.Fc1ccccc1COc1ccccc1CNCc1ccncc1,-44
2,COc1ccccc1C(=O)N1CCN(c2nc3cc(C)c(C)cc3cc2C#N)CC1,-2.28
3,Cc1nc2c3ccccc3nc(NNC(=O)CCC(=O)N3CCN(c4ccccc4F)CC3)n2n1,-40.3
4,CCCc1cc(C(=O)Nc2sc3c(c2C(=O)OCC)CCCC3)no1,6.07
5,CC[C@]12CCCN3CCc4c(n(c5ccccc45)C(=O)C1)[C@@H]32,-75
6,O=c1ccc(-c2nc3cc(Cl)ccc3n2Cc2ccccc2)c[nH]1,-73.9
7,O=C(Nc1cccc(S(=O)(=O)N2CCCCCC2)c1)C1CCN(C(=O)c2ccc(Cl)cc2)CC1,-41.9
8,COc1ccc(/C=C/C(=O)NCCCn2ccnc2)cc1,-30.9
9,OCCN(Cc1ccccc1)Cc1ccc(C(F)(F)F)cc1,-3.33
10,COC(=O)c1cc2oc(C)cc2n1CC(=O)N1CCCc2ccccc21,-11.9
11,Cc1ccc(C(=O)NCCN2CCOCC2)c(Cl)c1,5.79
12,COc1ccc(OCCCC(=O)Nc2ccc(N3CCCCC3)cc2)cc1.Cl,-1.87
13,CC(NCC(O)COCc1ccc(Cl)cc1)c1ccccc1.Cl (stereo not drawn),-43.1
14,C=CCOc1ccc(CN(C)c2ccc(S(=O)(=O)N3CCN(C)CC3)cc2[N+](=O)[O-])cc1,6.82
15,O=C(OCc1ccc(Br)cc1)c1cccc(S(=O)(=O)N2CCCC2)c1,-6.47
16,COc1cccc(Nc2cc(C)nc3ccccc23)c1,-73.1
17,CCCN(Cc1ccccc1)C(=S)Nc1ccc(OC(F)F)cc1,-41
18,CCC(C)C(NC(=O)CCCNC(=O)CCC(=O)OC1O[C@H]2OC3(C)CC[C@H]4[C@H](C)CCC(C1C)C24OO3)C(=O)O (stereo partly drawn),4.12
19,Cn1nccc1C(=O)Nc1ccn(C23CC4CC(CC(C4)C2)C3)n1,-11.6
20,CCN1CCN(CCCNC(=O)c2ccc3c(Cl)c4c(nc3c2)CCCC4)CC1,-46.8
21,O=C1CC(N2CCC(n3c(=O)[nH]c4ccccc43)CC2)C(=O)N1c1ccc(F)cc1 (stereo not drawn),-7.5

row,SMILES,"hERG current change (%, negative = inhibition) at 10uM [%]"
1,CN(CC(=O)Nc1ccccn1)S(=O)(=O)c1ccc(Cl)cc1,-9.34
2,C/C(Cn1nnc2ccccc21)=N\OC(=O)c1ccccc1C,-63.9
3,COc1cccc(/C(C)=N/Nc2ncc(Cl)cc2Cl)c1,-10.3
4,CNc1nc(C)c(C(=O)OCc2ccccc2)s1,15.9
5,CCN(C(=O)CSc1n[nH]c(-c2cccs2)n1)C1CCS(=O)(=O)C1 (stereo not drawn),12.2
6,COc1cc(CC(=O)OCC(=O)Nc2ncc(Cl)cc2Cl)cc(OC)c1OC,7.58
7,O=C(NCCc1c[nH]c2ccccc12)/C(=C/c1cccnc1)NC(=O)c1ccco1,-64.7
8,O=C(CCCOc1ccc(Br)cc1)NCCc1ccc(OC(F)F)cc1,-67.7
9,CCOc1ccc(NC(=O)C(C)NC(=O)c2ccccc2Cl)cc1S(=O)(=O)N1CCCC1 (stereo not drawn),-14.3
10,COc1ccc(N2CCN(CC(=O)Nc3cc(C)on3)CC2)cc1.O=C(O)C(=O)O,0.616
11,Brc1ccc2nc(-c3cccs3)c(NCC3CCCO3)n2c1 (stereo not drawn),-52.6
12,Cc1ccc(C(=O)c2c3ccc(C(F)(F)F)cc3[n+]([O-])n2CCC(N)=O)cc1,-66.2
13,CCOc1ccc2c(=O)c(Oc3ccccc3)c(C)oc2c1,-6.41
14,Cc1cc(C)nc(N/N=C/c2ccc([N+](=O)[O-])o2)n1,2.14
15,Cc1ccc2c(c1)C1CN(C)CCC1N2S(=O)(=O)c1ccccc1F (stereo not drawn),-32.4
16,COc1ccc(-n2ncc3c(N4CCc5ccccc54)ncnc32)cc1,0.927
17,CC(C)c1cc(CNC(=O)CC2C(=O)NCCN2CC2CCCCC2)on1 (stereo not drawn),11.2
18,O=C(Nc1ccccc1-c1ccccc1)NC1CC2CCCC(C1)N2Cc1ccc(F)cc1 (stereo not drawn),-66.4
19,CC1=C(C(=O)NC2CC(C)(C)Cc3c2cnn3-c2ccc(C)cc2)OCCO1 (stereo not drawn),3.64
20,CCc1ccc(NS(=O)(=O)c2ccc3oc(=O)ccc3c2)cc1,-1.91
21,COc1cccc(N2CC(C(=O)Oc3ccc4ccccc4c3)CC2=O)c1 (stereo not drawn),-7.91

row,SMILES,"hERG current change (%, negative = inhibition) at 10uM [%]"
1,CCN(CC)S(=O)(=O)c1cccc(-c2nnc(SCC(N)=O)n2N)c1,-28.9
2,O=C(Nc1ccc(F)cc1F)N1CCCN(c2ccc(C(F)(F)F)cn2)CC1,-12.4
3,Cc1nc2sc(C(c3ccccc3)N3CCN(C(=O)c4ccco4)CC3)c(O)n2n1 (stereo not drawn),8.97
4,c1ccc(CNc2ncnc3c2cnn3Cc2ccccc2)cc1,-22
5,O=C(O)Cn1nnc(-c2ccc(OCc3ccccc3)cc2)n1,23.9
6,Cc1noc(C(C)C)c1C(=O)Nc1ccc(-c2nnc3n2CCCCC3)cc1,-4.21
7,c1ccc(CSc2nnnn2-c2ccccc2)cc1,-3.94
8,CCCc1ccc(OCC(O)CN2CCCC2)cc1.Cl (stereo not drawn),-27.8
9,CCOc1ccccc1NC(=O)Cn1c(=O)c2ccccc2n(CC)c1=O,-11.7
10,O=C(CN1C(=O)S/C(=C\c2ccc(F)cc2)C1=O)NCCCn1ccnc1,-58.9
11,CC(=O)c1ccc(S(=O)(=O)N2CCN(CC(=O)Nc3ccccc3C(=O)NC3CC3)CC2)cc1,-75.4
12,CN(Cc1ccccc1)c1ccc(N2C(=O)CCCC2=O)cc1[N+](=O)[O-],6.5
13,COc1ccc(C(=O)C2CCCN(C3CSCCSC3)C2)cc1OC (stereo not drawn),-21.8
14,CC1=C(C)NC(=S)SC1,13.9
15,Cc1ccc(S(=O)(=O)N2CCC(C)CC2)c([N+](=O)[O-])c1,-12.9
16,CN(C)S(=O)(=O)c1ccc(C(=O)N2CC(=O)Nc3ccc(F)cc3C2c2ccc(F)cc2)cc1 (stereo not drawn),-21
17,CCN(CC)CCN(Cc1cc2cc(C)ccc2[nH]c1=O)C(=S)Nc1ccccc1,-50.6
18,COCCN(Cc1ccccc1)C(=S)Nc1ccc(OC(F)F)cc1,-69.8
